Experimental data published in the supplement of paper PMC9694430.
Counter-ions that a name gives are not always drawn.

Tests used:
Test in all cases: thermal shift delta Tm vs DMSO control; higher = stronger stabilization (binding)
Conditions in all cases: 12.5 µM; protein concentration 2 µM
LOC_OS04G57630-cb004 = tested on: LOC_OS04G57630-cb004
Outline: (§1)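 Rice kinase domain constructs, made in E. coli and purified, were placed in 96-well plates at 2 μM in 19.5 μl of 100 mM potassium phosphate pH 7.5, 150 mM NaCl, 10% glycerol and 5 × SYPRO Orange, with compound in DMSO. A temperature ramp from 25°C to 95°C at 0.05°C/s was used for differential scanning fluorimetry. The melting temperature shift is a triplicate mean compared with DMSO-only protein, derived from Boltzmann fits.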

LOC_OS05G07850-cb002 = tested on: LOC_OS05G07850-cb002
Outline: as §1

LOC_OS05G28520-cb001 = tested on: LOC_OS05G28520-cb001
Outline: as §1

LOC_OS05G30820-cb001 = tested on: LOC_OS05G30820-cb001
Outline: as §1

LOC_OS05G43570-cb004 = tested on: LOC_OS05G43570-cb004
Outline: as §1

LOC_OS06G22820-cb001 = tested on: T1, LOC_OS06G22820-cb001
T1 sequence (whole entry): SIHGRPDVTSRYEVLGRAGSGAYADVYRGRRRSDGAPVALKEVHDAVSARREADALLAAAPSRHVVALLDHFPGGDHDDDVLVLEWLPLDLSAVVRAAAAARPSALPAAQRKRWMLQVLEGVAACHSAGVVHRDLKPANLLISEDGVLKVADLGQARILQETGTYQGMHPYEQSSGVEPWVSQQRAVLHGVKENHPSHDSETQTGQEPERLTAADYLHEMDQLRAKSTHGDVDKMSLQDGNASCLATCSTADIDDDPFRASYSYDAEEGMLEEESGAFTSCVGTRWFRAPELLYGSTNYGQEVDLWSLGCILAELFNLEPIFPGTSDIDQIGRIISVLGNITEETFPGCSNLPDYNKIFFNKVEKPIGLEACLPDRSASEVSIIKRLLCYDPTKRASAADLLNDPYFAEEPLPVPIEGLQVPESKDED
Outline: as §1

LOC_OS07G06570-cb004 = tested on: LOC_OS07G06570-cb004
Outline: as §1

LOC_OS07G07230-cb001 = tested on: LOC_OS07G07230-cb001
Outline: as §1

LOC_OS05G16824-cb004 = tested on: LOC_OS05G16824-cb004
Outline: as §1

LOC_OS06G16330-cb003 = tested on: LOC_OS06G16330-cb003
Outline: as §1
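Also: purified Escherichia coli-expressed rice kinase domain construct.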

LOC_OS06G16330-cb003, sequence (as listed by the source): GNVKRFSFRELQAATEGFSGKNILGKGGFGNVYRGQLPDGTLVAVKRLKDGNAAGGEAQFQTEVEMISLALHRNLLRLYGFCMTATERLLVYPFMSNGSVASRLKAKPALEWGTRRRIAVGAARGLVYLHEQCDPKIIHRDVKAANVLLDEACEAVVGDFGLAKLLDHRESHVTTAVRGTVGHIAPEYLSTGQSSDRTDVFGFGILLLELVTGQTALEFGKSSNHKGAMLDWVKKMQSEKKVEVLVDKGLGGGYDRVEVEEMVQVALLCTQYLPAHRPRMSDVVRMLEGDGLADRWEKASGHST

## CCCCCCCCCCCCCCCCCCOP(=O)([O-])OC1CC[N+](C)(C)CC1 [Perifosine (KRX-0401)]
LOC_OS04G57630-cb004
  thermal shift delta Tm: -0.56 °C
LOC_OS05G07850-cb002
  thermal shift delta Tm: -0.07 °C
LOC_OS05G28520-cb001
  thermal shift delta Tm: -1.23 °C
LOC_OS05G30820-cb001
  thermal shift delta Tm: -0.15 °C
LOC_OS05G43570-cb004
  thermal shift delta Tm: -0.61 °C
LOC_OS06G22820-cb001
  thermal shift delta Tm: 0.39 °C
LOC_OS07G06570-cb004
  thermal shift delta Tm: -2.82 °C
LOC_OS07G07230-cb001
  thermal shift delta Tm: -2.65 °C

## CN1CC[C@H](c2c(O)cc(O)c3c(=O)cc(-c4ccccc4Cl)oc23)[C@H](O)C1 [Flavopiridol HCl]
LOC_OS04G57630-cb004
  thermal shift delta Tm: 0.77 °C
LOC_OS05G07850-cb002
  thermal shift delta Tm: 4.9 °C
LOC_OS05G16824-cb004
  thermal shift delta Tm: 0.91 °C
LOC_OS05G28520-cb001
  thermal shift delta Tm: 0.55 °C
LOC_OS05G30820-cb001
  thermal shift delta Tm: 0.9 °C
LOC_OS05G43570-cb004
  thermal shift delta Tm: 0.71 °C
LOC_OS06G16330-cb003
  thermal shift delta Tm: 3.57 °C
LOC_OS06G22820-cb001
  thermal shift delta Tm: 1.71 °C
LOC_OS07G06570-cb004
  thermal shift delta Tm: 0.71 °C
LOC_OS07G07230-cb001
  thermal shift delta Tm: 0.03 °C

## Cc1nc2c(-c3cnc(N)nc3)nc(N3CCOCC3)nc2n1C(C)C
LOC_OS04G57630-cb004
  thermal shift delta Tm: 0.5 °C
LOC_OS05G07850-cb002
  thermal shift delta Tm: 2.64 °C
LOC_OS05G16824-cb004
  thermal shift delta Tm: 0.17 °C
LOC_OS05G28520-cb001
  thermal shift delta Tm: 0.5 °C
LOC_OS05G30820-cb001
  thermal shift delta Tm: 0.32 °C
LOC_OS07G06570-cb004
  thermal shift delta Tm: 1.35 °C
LOC_OS07G07230-cb001
  thermal shift delta Tm: -0.09 °C

## Cn1sc(=O)n(Cc2ccccc2)c1=O
LOC_OS04G57630-cb004
  thermal shift delta Tm: -1.01 °C
LOC_OS05G07850-cb002
  thermal shift delta Tm: -2.47 °C
LOC_OS05G16824-cb004
  thermal shift delta Tm: 4.99 °C
LOC_OS05G28520-cb001
  thermal shift delta Tm: 1.84 °C
LOC_OS05G30820-cb001
  thermal shift delta Tm: 0.45 °C
LOC_OS05G43570-cb004
  thermal shift delta Tm: 0.04 °C
LOC_OS06G22820-cb001
  thermal shift delta Tm: 0.72 °C
LOC_OS07G06570-cb004
  thermal shift delta Tm: 0.43 °C
LOC_OS07G07230-cb001
  thermal shift delta Tm: -0.42 °C
